Results as given in PubChem BioAssay (NCI).
The panel holds about 83,000 compounds, 20% with a hit somewhere; the sample as a whole holds those more often.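 96-well plates, one dose, 48 hours. Percent growth reported; active if below 10.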 Values without a mark were called inactive. Activity calls are given as the source filed them.

Test system: KM12 colon
Experiment: NCI-60 one-dose screen, 48 h (100 = growth as untreated, 0 = no growth, -100 = all killed)
Conditions: 10 µM unless noted

`O=C1CCC(N2C(=O)c3cccc(NCCCC4CCN(CCNC(=O)c5cc6c(o5)C(=O)c5ccccc5C6=O)CC4)c3C2=O)C(=O)N1` (configuration not stated) was tested, and the growth was -79.2% (active).
For `CCCCCCCCN(CCCCCCCC)C(=N)c1ccnc2ccccc12`, the growth was -82.7% (active).

Going from `CC(=[N-])N1CCC[C@@H](Nc2c3ccccc3nc3ccccc23)C1.[Cl][Pt].[NH-]CCC[NH-]` to `O=S(=O)(NCCNc1cc(-c2c(-c3cccc(O)c3)nc3sccn23)ccn1)c1ccc(Cl)cc1`, the growth rises from 49% to 59.6%.

Compared with `Cc1ccc2c(n1)C(=O)C(Oc1ccc(F)cc1)=CC2=O`, `CN(C)CCOC(=O)Nc1ccc(Cl)cc1` is higher in growth: 101% for the first, 104% for the second.

Work on `COc1cc(-c2ncn(/C=C\c3nnco3)n2)cc(C(F)(F)F)c1` yielded a growth of 10.7%.
